# Reference: the supplement of paper PMC12636033
# ± gives the standard deviation of the averaged measurements. Over roughly 33,000 sequences, “E-score (rank enrichment, -0.5 to 0.5)” has its median near -0.0043; the highest 2% begin near 0.24. Only a selection was taken, and the highest values are over-represented in it overall.
# Tested on: 2Sp-muMax20 (muMax20 with two 2,6-bis(methyl)pyridine Cys staples)
# Experiment: PBM 8-mer E-score (E-score (rank enrichment, -0.5 to 0.5)); higher = stronger preferential binding
# Procedure: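 Protein binding microarray (universal PBM chip covering all 10-mers in fixed probe flanks) with chemically synthesized human Max(13-93) bHLH-LZ analogs (not full-length Max) bearing noncanonical residues (hArg, Tha, Aib, Nle at 65) and aromatic Cys staples. Read-out per 8-mer (and its reverse complement): E-score (rank-based enrichment, -0.5 to 0.5) and Z-score of median probe intensity.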
row,Sequence,PBM 8-mer E-score
1,ATAACCAG,0.0292 ± 0.0095
2,AAAGGGGT,0.123 ± 0.013
3,GTATATCA,0.0652 ± 0.016
4,AATTAATT,0.242 ± 0.031
5,CCACGTAG,-0.11 ± 0.053
6,GCACATCC,0.0732 ± 0.072
7,CTTCGAGA,-0.0158 ± 0.028
8,ATAACCAC,0.243 ± 0.014
9,AAGTACTT,0.109 ± 0.032
10,CTATGTAA,0.00312 ± 0.013
11,GAACGAAC,-0.022 ± 0.033
12,CACTCAAG,0.0104 ± 0.039
13,ATGCATCA,0.347 ± 0.046
14,ATACAGTA,0.259 ± 0.013
15,CGAATTGA,0.141 ± 0.014
16,AATACAAC,0.221 ± 0.053
17,ACCAAACC,0.0152 ± 0.034
18,AAAGTTTA,0.206 ± 0.054
19,ATATCTTA,0.19 ± 0.0044
20,ATGATACA,0.274 ± 0.042
21,CTGAAGGC,-0.247 ± 0.05
22,TCAGGTCA,-0.126 ± 0.038
23,AACGTGGG,0.1 ± 0.047
24,ATATCATA,0.255 ± 0.085
25,AATAACAA,0.259 ± 0.041

row,Sequence,PBM 8-mer E-score
1,AATTACCC,0.237 ± 0.0059
2,CGCCCACG,-0.0323 ± 0.074
3,CGACTGGC,-0.148 ± 0.052
4,CTAGTATA,0.219 ± 0.023
5,CCCACCGC,0.0543 ± 0.035
6,GCTTTTTA,0.303 ± 0.013
7,GCCTCCCA,-0.214 ± 0.05
8,ACCCCAAG,0.167 ± 0.067
9,GCAATCCC,0.107 ± 0.035
10,GGGGAACA,0.124 ± 0.0046
11,AGACCGTG,-0.2708 ± 0.0017
12,CACGCCCG,0.0249 ± 0.038
13,ACATAGAC,0.115 ± 0.034
14,AGCCCAAC,0.0919 ± 0.041
15,GTCATATA,0.207 ± 0.099
16,AATATAGT,0.152 ± 0.037
17,CCATGTGC,0.114 ± 0.025
18,AACATGTG,0.36 ± 0.026
19,ACTATGAC,0.0953 ± 0.0015
20,TAACGTGA,0.093 ± 0.036
21,TTAAATAA,0.171 ± 0.051
22,ATCTTAGA,0.0255 ± 0.036
23,ACGAGCCG,-0.0923 ± 0.041
24,CCACCCGG,-0.213 ± 0.012
25,AGGAACAT,-0.135 ± 0.031

row,Sequence,PBM 8-mer E-score
1,CTTGTATA,0.17 ± 0.0046
2,TGACCTCA,-0.183 ± 0.016
3,AACGTGAG,0.0157 ± 0.023
4,CCAAGGTA,-0.122 ± 0.08
5,AATCAACC,0.157 ± 0.047
6,AAATATGG,0.18 ± 0.0044
7,ATATCTCC,0.197 ± 0.016
8,AGCTTATC,0.0357 ± 0.093
9,CAATAACG,0.0434 ± 0.0082
10,GTTATATA,0.264 ± 0.022
11,GCCCCAAA,0.188 ± 0.0029
12,AGCATTAG,0.0579 ± 0.1
13,CAGCGGCC,-0.156 ± 0.048
14,TGATTGCA,0.286 ± 0.081
15,ATAATCTG,0.123 ± 0.1
16,AATTAATG,0.215 ± 0.028
17,ACCAAATG,-0.043 ± 0.09
18,CACGCGGA,0.357 ± 0.015
19,CAGCTTGG,-0.0934 ± 0.012
20,ACACACAA,0.0759 ± 0.063
21,TGCATGCA,0.282 ± 0.038
22,CCGCTTGC,-0.142 ± 0.036
23,CATTCTAA,0.00098 ± 0.075
24,CCCAGCTC,-0.0772 ± 0.05
25,ATCTACCA,0.119 ± 0.038

row,Sequence,PBM 8-mer E-score
1,CTACACTA,0.111 ± 0.081
2,ATAATCAA,0.0608 ± 0.095
3,GGCATGCA,0.0431 ± 0.062
4,CTCCCAAA,0.143 ± 0.084
5,CATGTTAC,0.256 ± 0.018
6,AACGGCCA,-0.0961 ± 0.022
7,GACGTGGC,0.0114 ± 0.026
8,AGACATAT,0.249 ± 0.0045
9,ATTTCGTC,0.279 ± 0.019
10,TGGGGGAA,0.0001 ± 0.016
11,AATAGTGA,-0.033 ± 0.029
12,ACCCCCAC,-0.19 ± 0.027
13,AAGTCAAA,0.0188 ± 0.0089
14,GAGGCCTA,-0.184 ± 0.066
15,ATATTATC,0.0885 ± 0.023
16,CAAGACGG,-0.109 ± 0.028
17,CTCGTTAC,0.0748 ± 0.13
18,CCGCGCGA,-0.0339 ± 0.029
19,GATTCACA,0.0451 ± 0.093
20,ATAACGTC,0.138 ± 0.029
21,GAATTGAA,0.0949 ± 0.085
22,ATGTTAAC,0.322 ± 0.023
23,CCGGATCA,-0.0752 ± 0.094
24,CTAAATAA,0.126 ± 0.07
25,CGTATACA,0.0425 ± 0.12

row,Sequence,PBM 8-mer E-score
1,AACCCCAA,0.249 ± 0.062
2,ACATGTCC,0.151 ± 0.033
3,ATAACACG,0.269 ± 0.011
4,CTAAAGCA,0.0725 ± 0.028
5,CTTAACTA,0.092 ± 0.0028
6,ACTATAAG,0.147 ± 0.011
7,CTAACACA,0.0336 ± 0.063
8,CGGATAGC,-0.0994 ± 0.018
9,ACCTACAG,0.0593 ± 0.044
10,GATCAGAA,-0.0464 ± 0.015
11,GATAATCA,0.291 ± 0.0043
12,GAGTCTAC,-0.125 ± 0.044
13,ATATTTTA,0.245 ± 0.02
14,CTCTTGGA,-0.112 ± 0.014
15,GATCACAC,0.153 ± 0.019
16,GTGCATCA,0.0111 ± 0.045
17,GTCAACTA,0.0356 ± 0.0025
18,CGCGTGTA,0.238 ± 0.04
19,CGCGGGGA,0.00762 ± 0.0032
20,AAAGGAGA,0.0434 ± 0.019
21,ACAAGATG,0.115 ± 0.02
22,ATTACATG,0.242 ± 0.037
23,AGTGTCGG,-0.166 ± 0.11
24,CGAATTTA,0.131 ± 0.035
25,CCAGTATC,-0.0909 ± 0.022

row,Sequence,PBM 8-mer E-score
1,ATATATCC,0.285 ± 0.096
2,GATCATGA,0.139 ± 0.016
3,GAATATTC,0.189 ± 0.064
4,CGTGCACG,0.338 ± 0.0045
5,ATATTAAG,0.16 ± 0.025
6,GACCCATA,0.188 ± 0.032
7,ATTGGGCC,0.00386 ± 0.043
8,GTATAATA,0.26 ± 0.018
9,ACCGATCA,-0.0856 ± 0.019
10,AACATAGG,0.0986 ± 0.084
11,CTTTTTCA,0.0855 ± 0.061
12,ACTCCTAG,-0.146 ± 0.087
13,AATATTAC,0.294 ± 0.0036
14,GACCCCAC,0.131 ± 0.021
15,AGCGTAAC,0.041 ± 0.14
16,GAAAGTCA,-0.0504 ± 0.065
17,ACAATAAT,0.275 ± 0.043
18,ATCACATC,0.0931 ± 0.021
19,ATTACCCC,0.169 ± 0.065
20,CCGTCGAG,-0.0626 ± 0.0034
21,ACGTGCTC,0.259 ± 0.027
22,CCAAGAGC,-0.0397 ± 0.036
23,CACAATAA,0.0537 ± 0.028
24,GTGGGCCA,-0.0973 ± 0.051
25,AGGTGGTG,-0.104 ± 0.087

row,Sequence,PBM 8-mer E-score
1,CCTACACG,-0.0918 ± 0.0064
2,AGAACACC,0.0163 ± 0.039
3,CGCATGCC,0.189 ± 0.053
4,CGCATACA,0.0225 ± 0.14
5,AACATAAG,0.0487 ± 0.042
6,GTTTTATA,0.168 ± 0.13
7,GTGGGGAA,0.277 ± 0.027
8,CAATGGCG,0.02 ± 0.0014
9,CCACGTGG,0.455 ± 0.021
10,CCGTGGTA,-0.156 ± 0.15
11,CAAATGTG,0.0759 ± 0.025
12,GTATTATA,0.259 ± 0.053
13,GGCAGTAC,0.105 ± 0.086
14,TATAAAAA,0.307 ± 0.015
15,GTGGTAAA,-0.0637 ± 0.0084
16,ACGCATAA,0.164 ± 0.07
17,ACGAGATG,-0.00212 ± 0.067
18,AACGGCCC,-0.372 ± 0.037
19,GATAATTA,0.196 ± 0.061
20,ATTCTCAA,0.123 ± 0.02
21,ATGTTTAC,0.243 ± 0.073
22,AGGTTCTA,-0.106 ± 0.0063
